Several values for one entry are separate records, joined by “and”; a condition that tells them apart may be missing. Equal entries are not always repeated. Results filed as inconclusive are left out. Some structures have more than one record in an assay (separate samples or runs), and their calls can disagree. Activity calls are given as the source filed them. The calls were made as follows: active = hit-call score of the fitted dose curve at least 0.9, where 1 is the maximum; inconclusive = response in the unintended direction; inactive = score below 0.9.
test: ATG_XTT_Cytotoxicity: Cytotoxicity Assessment in the Attagene TRANS-FACTORIAL HepG2 Assay (AID 2283584);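 as to AC50: cells exposed to compound for 24 h before reading; active means loss of viability signal versus DMSO baseline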
How it was run: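 Cells: human HepG2, transiently transfected with MRTU reporter constructs. Exposure 24 h. Readout: XTT, cell number. Baseline/neg ctrl DMSO; loss-of-signal scored.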

Compound | outcome | AC50
CC(C)(c1ccc(OCC2CO2)cc1)c1ccc(OCC2CO2)cc1 (stereo not given) | inactive | –
Oc1ccc(-c2ccccc2)cc1 | inactive | –
Cc1ccccc1C(=O)Nc1cccc(OC(C)C)c1 | inactive | –
CCC(C)c1cccc(C(C)CC)c1O (stereo not given) | inactive | –
CCC[CH2][Sn]([CH2]CCC)([CH2]CCC)[O]C(=O)c1ccccc1 | – | 0.906 µM (active)
CC(C)c1cccc(C(C)C)c1O | inactive | –
CC(C#N)CCC#N (stereo not given) | inactive | –
O=C1C(Cl)=C(Cl)C(=O)c2ccccc21 | inactive | –
CCNc1nc(NC(C)(C)C)nc(SC)n1 | inactive | –
CNC | inactive | –
C[C@H]1CCCC(=O)CCC/C=C/c2cc(O)cc(O)c2C(=O)O1 | inactive | –
COC(=O)c1sccc1S(=O)(=O)NC(=O)Nc1nc(C)nc(OC)n1 | inactive | –
CC(C)CCCCCCOC(=O)c1ccccc1C(=O)OCCCCCCC(C)C | inactive | –
ClC1=C(Cl)[C@]2(Cl)[C@H]3[C@H]([C@H]4C=C[C@H]3C4)[C@@]1(Cl)C2(Cl)Cl | inactive | –
Nc1ncc([N+](=O)[O-])s1 | inactive | –
CCCCCCCCCl | inactive | –
C[C@H]1O[C@@H](O[C@H]2[C@@H](O)C[C@H](O[C@H]3[C@@H](O)C[C@H](O[C@H]4CC[C@@]5(C)[C@H](CC[C@@H]6[C@@H]5CC[C@]5(C)[C@@H](C7=CC(=O)OC7)CC[C@]65O)C4)O[C@@H]3C)O[C@@H]2C)C[C@H](O)[C@@H]1O | inactive | –
Clc1ccc(C2(Cn3cncn3)CC(Br)CO2)c(Cl)c1 (stereo not given) | inactive | –
COc1ccc(C=O)cc1 | inactive | –

test: TOX21_p53_BLA_p2_viability: Viability Assessment in the Tox21 HCT-116 p53 Agonism Beta-lactamase Assay, Phase 2 (AID 2283591);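 also: compound exposure lasted 16 h at 37 °C; actives lower the ATP signal meaning cytotoxicity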
How it was run: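 Cytotoxicity readout: CellTiter-Glo ATP luminescence, 30 min at room temperature, after the beta-lactamase read. Cells were HCT116 exposed 16 h at 37C to compounds pin-transferred at 217-fold dilution from DMSO stocks.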

Compound | outcome | AC50
NC(=O)CF | inactive | –
CCCCCCCCCCCCCCCC[n+]1ccccc1 | inactive | 48.8 µM (active) and 69.6 µM (active)
COP(=S)(OC)Oc1cc(Cl)c(Br)cc1Cl | inactive | –
CC(C)(c1ccc(OCC2CO2)cc1)c1ccc(OCC2CO2)cc1 (stereo not given) | inactive | 68.3 µM (active)
Oc1ccc(-c2ccccc2)cc1 | inactive | –
NNC(=S)NN | inactive | –
COP(=S)(OC)Oc1cc(Cl)c(Cl)cc1Cl | inactive | –
CCCCP(CCCC)CCCC | inactive | –
COP(=S)(OC)Oc1ccc(Sc2ccc(OP(=S)(OC)OC)cc2)cc1 | inactive | –
O=C(Cc1ccccc1)c1ccccc1 | inactive | –
ClCCBr | inactive | –
Cc1ccccc1C(=O)Nc1cccc(OC(C)C)c1 | inactive | –
CC(C)c1ccc(CO)cc1 | inactive | –
CCC(C)c1cccc(C(C)CC)c1O (stereo not given) | inactive | –
CCC[CH2][Sn]([CH2]CCC)([CH2]CCC)[O]C(=O)c1ccccc1 | – | 0.93 µM (active)
c1cc[c]([Hg][c]2ccccc2)cc1 | inactive | –
CC(C)OC(=S)S | inactive | –
CC(C)c1cccc(C(C)C)c1O | inactive | –
CC(C#N)CCC#N (stereo not given) | inactive | –

Compound | outcome | AC50
P.[In] | inactive | –
O=C1C(Cl)=C(Cl)C(=O)c2ccccc21 | inactive | 15 µM (active)
CCNc1nc(NC(C)(C)C)nc(SC)n1 | inactive | –
c1ccc(N=NNc2ccccc2)cc1 | inactive | –
CNC | inactive | –
C[C@H]1CCCC(=O)CCC/C=C/c2cc(O)cc(O)c2C(=O)O1 | inactive | –
CCC[CH2][Sn]([Cl])([Cl])[Cl] | inactive | –
COC(=O)c1sccc1S(=O)(=O)NC(=O)Nc1nc(C)nc(OC)n1 | inactive | –
CC(C)CCCCCCOC(=O)c1ccccc1C(=O)OCCCCCCC(C)C | inactive | –
ClCc1cccnc1 | inactive | –
ClC1=C(Cl)[C@]2(Cl)[C@H]3[C@H]([C@H]4C=C[C@H]3C4)[C@@]1(Cl)C2(Cl)Cl | inactive | –
O=C(OC1CCCCC1)c1ccccc1C(=O)OC1CCCCC1 | inactive | –
COP(=S)(OC)Oc1c(Cl)cc(C)cc1Cl | inactive | –
Nc1ncc([N+](=O)[O-])s1 | inactive | –
CCCCCCCCCl | inactive | –
C[C@H]1O[C@@H](O[C@H]2[C@@H](O)C[C@H](O[C@H]3[C@@H](O)C[C@H](O[C@H]4CC[C@@]5(C)[C@H](CC[C@@H]6[C@@H]5CC[C@]5(C)[C@@H](C7=CC(=O)OC7)CC[C@]65O)C4)O[C@@H]3C)O[C@@H]2C)C[C@H](O)[C@@H]1O | – | 35.6 nM (active) and 51.1 nM (active)
Clc1ccc(C2(Cn3cncn3)CC(Br)CO2)c(Cl)c1 (stereo not given) | inactive | –
N#CN=C(N)N | inactive | –
COc1ccc(C=O)cc1 | inactive | –

Reference: PubChem BioAssay (EPA / NIEHS)
